Bioassay records deposited in PubChem by National Center for Advancing Translational Sciences (NCATS).
Sampled rows, rich in hits. Any-hit rate of the full collection: about 3.3%.
AmpC inh no detg – inhibitors of E. coli AmpC beta-lactamase without detergent. P00811. AmpC nitrocefin hydrolysis, absorbance 480 nm, 0.0001% Triton. 330,000 tested, 0.52% active. Potency, µM (top dose mostly 57.1 µM), for the others: at the highest dose activity change, negative = inhibition, hits mostly inhibitors;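 note: plate controls were no compound for no effect and no enzyme for full effect; nearly all actives have a fitted effect of over 20% in size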
Target sequence (P00811 whole entry, looked up): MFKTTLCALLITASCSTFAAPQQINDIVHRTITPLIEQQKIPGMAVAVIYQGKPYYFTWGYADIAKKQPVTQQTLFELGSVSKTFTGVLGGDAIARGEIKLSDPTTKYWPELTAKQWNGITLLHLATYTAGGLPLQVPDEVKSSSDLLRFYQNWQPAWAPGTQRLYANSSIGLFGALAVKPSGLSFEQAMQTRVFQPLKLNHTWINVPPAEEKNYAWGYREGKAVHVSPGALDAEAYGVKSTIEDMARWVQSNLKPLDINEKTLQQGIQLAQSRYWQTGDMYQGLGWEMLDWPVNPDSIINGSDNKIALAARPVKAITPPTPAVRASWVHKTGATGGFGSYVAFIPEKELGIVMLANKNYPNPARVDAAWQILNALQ
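20 mM phosphate pH 7.0 + 0.01% (detergent screen) or 0.0001% Triton X-100; 5.3 nM AmpC reagent; cpd preinc 15 min RT; nitrocefin (800 uM stock) to start; A480 q20 s × 4 min; Activity was normalised to no-enzyme and no-compound control wells.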
SARS PLpro yeast – blocks SARS-CoV papain-like protease in a yeast assay | S. cerevisiae expressing SARS-CoV PLpro, growth rescue | Potency, µM (doses to about 32.9 µM), for the others: at the top dose activity, positive = growth rescue, actives largely listed as activators | 330,000 tested, 0.19% active; calls by dose curve; note: 0% is about no effect; nearly all actives have a fitted effect of over 55% in size
Tb PYK inh – inhibitors of Trypanosoma brucei pyruvate kinase. AID 624173. TbPYK enzyme, Kinase-Glo Plus ATP luminescence, 45 min. 410,000 tested, 0.12% active. Potency, µM (series often up to 76.8 µM), for the others: at the highest dose activity, negative = inhibition, hits mostly inhibitors. Q57TT1; note: % is set by controls: 0 for no effect and ±100 for the full control effect; nearly all actives have a fitted effect of over 50% in size
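Assay buffer: 50 mM TEA pH 7.2, 100 mM KCl, 10 mM MgCl2, 0.05% BSA, 0.01% Tween-20. Pyruvate kinase from T. brucei plus substrate met compound, then ADP (130 uM final). Luminescence was read post 45 min RT.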
Sm TGR inh – S. mansoni TGR enzyme inhibition | purified TGR, DTNB reduction, TNB absorbance 405 nm | Potency, µM (series often up to 114 µM), for inactives: top-dose activity change, negative = inhibition, usual class: inhibitors | Q962Y6 | AID 485364 | 360,000 tested, 3% active; note: % is set by controls: 0 for no effect and ±100 for the full control effect; nearly all actives have a fitted effect of over 60% in size
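TGR 20 nM + NADPH 100 uM (dispensed conc.), cpd preinc 15 min RT; start with NADPH (500 uM addition) then DTNB (15 mM addition). Kinetic TNB absorbance, 405 nm filter. Four-parameter Hill fit across titration.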
AmpC inh detg – AmpC beta-lactamase inhibition with detergent present | AmpC hydrolysis of nitrocefin, absorbance 480 nm, 0.01% Triton | P00811 | Potency, µM (doses to about 114 µM), for inactives: at the top dose activity change, negative = inhibition, actives largely listed as inhibitors | 370,000 tested, 0.041% active | AID 485294;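 note: 0% = no-compound wells and -100% = no-enzyme wells; nearly all actives have a fitted effect of over 25% in size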
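20 mM phosphate pH 7.0 + 0.01% (detergent screen) or 0.0001% Triton X-100; 5.3 nM AmpC reagent; cpd preinc 15 min RT; nitrocefin (800 uM stock) to start; A480 q20 s × 4 min; Activity was normalised to no-enzyme and no-compound control wells.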
RE007 growth inh – less growth of the S. pombe RE007 Vpr strain. S. pombe RE007 Vpr strain, BacTiter-Glo ATP luminescence, 24 h. Potency, µM (highest dose often 92.2 µM), for the others: top-dose activity change, negative = less growth, actives largely listed as inhibitors. 360,000 tested, 0.21% active; active = well fitted falling curve with a large enough effect; inconclusive = small, poorly fitted or top-dose-only effect; inactive = no such curve, though single readings can be large or run the other way; note: % is set by controls: 0 for no effect and ±100 for the full control effect; nearly all actives have a fitted effect of over 50% in size
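Fission yeast RE007 carrying one integrated HIV-1 vpr copy, seeded at OD 0.01 in PMG+AL medium with 23 nL pinned compound. Grown 24 h at 30 degrees; viability read by BacTiter-Glo luminescence after 5 min.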
An asterisk follows results filed as active; ! = not confirmed by another sample; [ ] = another dose, or the depositor's remark. Unless noted, calls come from the whole dose curve; as a rule, active = well fitted curve in the direction sought with a large enough effect; inconclusive = small, poorly fitted or top-dose-only effect, or another doubt; inactive = no such curve, though single readings can be large; an effect the other way counts as inactive or inconclusive. Potency is the fitted concentration of half-maximal effect.

For Cc1ccc(C)c(NC(=O)C(Sc2nncn2C)c2ccccc2)c1 (stereo not drawn) the results were AmpC inh no detg -7%, SARS PLpro yeast -2%, Tb PYK inh 6%, Sm TGR inh 89µM*, AmpC inh detg -16% and RE007 growth inh -23%.
`Cc1ccc(C(=O)OCC(=O)NCc2ccco2)cc1` gave AmpC inh no detg -6%, SARS PLpro yeast -3%, Tb PYK inh -6%, Sm TGR inh -5%, AmpC inh detg inconclusive and RE007 growth inh -7%.
Screening Oc1ccc2ccccc2c1CNc1ccccc1 returned Tb PYK inh 9% and RE007 growth inh -16%.
For O=[N+]([O-])c1c(NCCCO)cc(SCc2ccco2)c2nonc12 the results were AmpC inh no detg -12%, SARS PLpro yeast -8%, Tb PYK inh -13%, Sm TGR inh 3.2µM*, AmpC inh detg inconclusive and RE007 growth inh -22%.
Cc1ccc(CNC(=O)CCC2CCCN(C(=O)c3ccc4c(c3)OCO4)C2)o1 (stereo not drawn) was read as AmpC inh no detg 13%, SARS PLpro yeast 1%, Tb PYK inh -12%, Sm TGR inh 14µM*, AmpC inh detg 6% and RE007 growth inh 2%.
For CCc1cccc(C)c1NC(=O)CSc1nc2c(c(=O)[nH]1)CCC2 the results were Tb PYK inh -3%, Sm TGR inh -10% and AmpC inh detg 0%.
For Cc1ccc(NC(=O)CSc2nc(-c3ccccc3Cl)nc3cc(=O)[nH]n23)c(C)c1 the results were Tb PYK inh 5%, Sm TGR inh 0% and AmpC inh detg -5%.
Screening O=C(CSc1ncnc2c1oc1ccccc12)NCc1ccco1 returned AmpC inh no detg 11%, SARS PLpro yeast -6%, Tb PYK inh 0%, Sm TGR inh 28µM*, AmpC inh detg -2% and RE007 growth inh -9%.
O=C(O)c1cccnc1SC1CC(=O)N(c2ccccc2)C1=O (stereo not drawn) was read as AmpC inh no detg -7%, SARS PLpro yeast -3%, Tb PYK inh 1%, Sm TGR inh 50µM*, AmpC inh detg 3% and RE007 growth inh 5%.
For COC(=O)CCCNC(=O)CC1C(=O)NCCN1Cc1ccoc1 (stereo not drawn) the results were AmpC inh no detg -15%, SARS PLpro yeast 0%, Tb PYK inh 2%, Sm TGR inh 45µM*, AmpC inh detg 1% and RE007 growth inh -5%.
For CC(C)C(=O)Nc1ccc(C(=O)Nc2nnc(C(C)(C)C)s2)cc1 the results were AmpC inh no detg -14%, SARS PLpro yeast 0%, Tb PYK inh 2%, AmpC inh detg 1% and RE007 growth inh 4%.
O=C(CCl)Nc1cccc(Oc2cnccn2)c1 was read as AmpC inh no detg -15%, SARS PLpro yeast inconclusive, Tb PYK inh 5%, Sm TGR inh 11µM*, AmpC inh detg inconclusive and RE007 growth inh 28%.
`Cc1ccc(C)c(N2CCN(C(=O)c3ccc(CS(=O)Cc4ccc(Cl)cc4)o3)CC2)c1` (stereo not drawn) gave AmpC inh no detg 161%, SARS PLpro yeast -10%, Tb PYK inh 0%, Sm TGR inh inconclusive, AmpC inh detg -3% and RE007 growth inh -1%.
Screening COCCn1c(=O)[nH]c(=O)c2c1nc(-c1ccc(-c3ccc(Cl)cc3[N+](=O)[O-])o1)n2Cc1ccccc1 returned AmpC inh no detg 7.9µM*, SARS PLpro yeast 2%, Tb PYK inh -7%, Sm TGR inh 50µM*, AmpC inh detg -1% and RE007 growth inh -1%.
`CCOc1ccc(C2C(C(=O)/C=C/c3ccco3)=C(O)C(=O)N2CCN2CCOCC2)cc1OC` (stereo not drawn) gave AmpC inh no detg 63%, SARS PLpro yeast 5%, Tb PYK inh -13%, Sm TGR inh 5µM*, AmpC inh detg 1% and RE007 growth inh 6%.
O=C(O)c1cc([N+](=O)[O-])c(Sc2nc3ccccc3[nH]2)c([N+](=O)[O-])c1 was read as AmpC inh no detg -17%, SARS PLpro yeast 1%, Tb PYK inh -16%, Sm TGR inh 1.8µM*, AmpC inh detg inconclusive and RE007 growth inh 6%.
Screening Cc1ccc(NC(=O)/C(C#N)=N/Nc2ccc(C(=O)O)cc2)c(C)c1 returned AmpC inh no detg -24%, SARS PLpro yeast -1%, Tb PYK inh -7%, Sm TGR inh 7%, AmpC inh detg 5% and RE007 growth inh 3%.
CCN(CC)S(=O)(=O)c1ccc(NN=C(C#N)C#N)cc1 was read as AmpC inh no detg -48%, SARS PLpro yeast -27%, Tb PYK inh -5%, Sm TGR inh 7.9µM*, AmpC inh detg 3% and RE007 growth inh -5%.
`COC(=O)c1c(N2C(=O)CC(Sc3ccccc3C(=O)O)C2=O)sc2c1CCCC2` (stereo not drawn) gave AmpC inh no detg -38%, SARS PLpro yeast -6%, Tb PYK inh -16%, Sm TGR inh 2.5µM*, AmpC inh detg -4% and RE007 growth inh -24%.
Screening COC(=O)C1=C(C)NC(C)=C(C(=O)OC)C1c1cc2cc(C)ccc2[nH]c1=O returned AmpC inh no detg 23%, SARS PLpro yeast 1%, Tb PYK inh -2%, Sm TGR inh inconclusive, AmpC inh detg -7% and RE007 growth inh 3%.
Screening COc1ccc2c(=O)c3c(=O)n(Cc4ccco4)c(C(C)C)nc3oc2c1 returned AmpC inh no detg 2%, SARS PLpro yeast -22%, Tb PYK inh 4%, Sm TGR inh -19%, AmpC inh detg -5% and RE007 growth inh 1%.
For CCn1c(SCc2ccc(F)cc2Cl)nnc1-c1nonc1NC(C)=O the results were Tb PYK inh -2%, Sm TGR inh 0% and AmpC inh detg 3%.
`Cc1ccccc1NC(=O)CSc1nnc(-c2ccco2)c(-c2ccco2)n1` gave AmpC inh no detg -34%, SARS PLpro yeast -6%, Tb PYK inh 20µM*, Sm TGR inh 3.5µM*, AmpC inh detg -7% and RE007 growth inh 4%.
Screening COc1ccc2c3c(c(=O)oc2c1)C1O[C@](CCCCN2C(=O)c4ccccc4C2=O)(Cc2cc(OC)c(OC)cc21)O3 returned AmpC inh no detg -41%[11.4 µM], SARS PLpro yeast 10%[6.58 µM], Sm TGR inh inconclusive and AmpC inh detg inconclusive.
CCOc1ccc(NC(=O)c2c(NCc3ccc(C)o3)sc3c2CCCCC3)cc1 was read as Tb PYK inh -29%, Sm TGR inh 8.9µM* and AmpC inh detg 4%.
`CCC(c1nnnn1Cc1ccco1)N(Cc1ccccc1OC)Cc1cc2cc(C)ccc2[nH]c1=O` (stereo not drawn) gave AmpC inh no detg -46%, SARS PLpro yeast 0%, Tb PYK inh -6%, Sm TGR inh -21%, AmpC inh detg -16% and RE007 growth inh 7%.
CC(C)Sc1nc2sc3c(c2c(=O)n1Cc1ccccc1)CCCC3 was read as Tb PYK inh 4%, Sm TGR inh 8% and AmpC inh detg 17%.
